Experimental data published in PubChem BioAssay (EPA / NIEHS).
Activity calls are given as the source filed them. The calls were made as follows: active = hit-call score of the fitted dose curve at least 0.9, where 1 is the maximum; inconclusive = response in the unintended direction; inactive = score below 0.9.

Experiment: Tanguay_ZF_120hpf_ActivityScore_legacy: (Legacy) Oregon State University Tanguay Lab 120 Hour Post-fertilization zebrafish Assay Score for Activity (AID 2283742);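 as to AC50: static exposure from 6 hpf until 120 hpf at 28 °C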
Experimental: Tanguay_ZF_120hpf_legacy is a whole embryo, multiplexed endpoint assay using zebrafish larvae exposed for 120 hours post fertilization on a 96-well plate.Tanguay_ZF_120hpf_ActivityScore_legacy is one of one assay component(s) measured or calculated from the Tanguay_ZF_120hpf_legacy assay. It is designed to make measurements of developmental malformations and mortality as detected with brightfield microscopy and combines scoring from 18 other assay components measuring more specific morphologies.Data from the assay component Tanguay_ZF_120hpf_ActivityScore_legacy was analyzed into 1 assay endpoints. This assay endpoint, Tanguay_ZF_120hpf_ActivityScore_legacy, was analyzed in the positive analysis fitting direction relative to DMSO as the negative control and baseline of activity. Using a type of morphology reporter, gain-of-signal activity can be used to understand changes in developmentals as they relate to the whole embryo. To generalize the intended target to other relatable targets, this assay endpoint is annotated to the zebrafish development intended target family, where the subfamily is embryonic morphogenesis and mortality.
Zebrafish husbandry: Tropical 5D wild-type adult zebrafish were housed in at an approximate density of 1000 per 100 gallon tank at the Sinnhuber Aquatic Research Laboratory, Oregon State University, Corvallis, OR. Each tank was kept at standard laboratory conditions of 28C on a 14-h light/10-h dark photoperiod in fish water consisting of reverse osmosis water supplemented with a commercially available salt (Instant Ocean). Spawning funnels were placed into the tanks the night prior, and embryos were collected and staged. To increase bioavailability, the chorion was enzymatically removed using pronase (63.6mg/ml, >/= 3.5U/mg, Sigma-Aldrich: P5147) at 4 hours post fertilization (hpf) using a custom automated dechorionator.Chemical exposures: Six hpf dechorionated embryos were placed 1 embryo per well in a 96-well plate prefilled with 90 ul of EM using automated embryo placement systems (AEPS). Ten microliters of each row of dilution plate 2 was added to 2 exposure plates. The final DMSO concentration used was 0.64% (vol/vol). Thirty-two embryos were also exposed to 5uM trimethyltin chloride (positive control). Plates were sealed to prevent evaporation and foil covered to reduce light exposure and kept in a 28C incubator. Embryos were statically exposed until 120 hpf. At 24 hpf, embryos were assessed for photomotor response using a custom photomotor response analysis tool (PRAT) and for developmental toxicity endpoints (MO24: mortality at 24 hpf, DP: developmental progression, SM: spontaneous movement, and NC: notochord distortion). At 120 hpf, locomotor activity was measured using Viewpoint Zebralab and assessed for 18 endpoints. Zebrafish acquisition and analysis program (ZAAP), a custom program designed to inventory, acquire, and manage zebrafish data, was used to collect developmental endpoints as either present or absent (i.e., binary responses were recorded). If mortality occurred for an embryo (at either 24 or 120 hpf), the non-mortality endpoints were not measured.

| Compound | outcome | AC50 |
| --- | --- | --- |
| CCOC(=O)c1ccc(C2CCC(NC[C@H](O)COc3ccc(O)c(NS(C)(=O)=O)c3)CC2)cc1 (stereo not given in full) | inactive | – |
| O=C1CCC(N2C(=O)c3ccccc3C2=O)C(=O)N1 (stereo not given) | inactive | – |
| CCCCCCCCCCCCCCCO | inactive | – |
| CCOC(=O)CC(CC(=O)OCC)(OC(C)=O)C(=O)OCC | inactive | – |
| CCOC(=O)COc1ccc2c(c1)CC(NCC(O)c1cccc(Cl)c1)CC2 (stereo not given) | – | 30 µM (active) |
| CCc1cc(SCc2sc(-c3ccc(C(F)(F)F)cc3)nc2CN2CCN(c3ccc(OC)cc3)CC2)ccc1OCC(=O)O | – | 61.5 µM (active) |
| COc1ccc(-n2nc(C(F)F)cc2-c2ccc(S(C)=O)cc2)cc1 (stereo not given) | – | 151 µM (active) |
| C=CC(=C)CCC=C(C)C | inactive | – |
| O=C(O)CCN(C1(C(=O)NO)CCCC1)S(=O)(=O)c1ccc(Oc2ccc(F)cc2)cc1 | inactive | – |
| O=C(CCCCCCCCc1cccnc1)N1CCC(C=C(c2ccccc2)c2ccccc2)CC1 | inactive | – |
| Cn1c(=O)c2c(ncn2C)n(C)c1=O | inactive | – |
| CNS(=O)(=O)c1cc(C(=O)N2CCC(CCN3C4CCC3CC(n3c(C)nc5ccccc53)C4)(c3cccc(F)c3)CC2)c(Cl)cc1F (stereo not given) | inactive | – |
| Clc1nc(Cl)c(Cl)c(Cl)c1Cl | inactive | – |
| CCNc1ccccc1 | inactive | – |
| CC[C@H]1CC[C@H](NCc2cc3c(cc2OC)[C@H]2C[C@H]2C(=O)N3C)[C@H](c2ccccc2)N1 | inactive | – |
| CN(C)c1ccc(N=NS(=O)(=O)O)cc1 | inactive | – |
| Nc1nc2ncc(CNc3ccc(C(=O)N[C@@H](CCC(=O)O)C(=O)O)cc3)nc2c(=O)[nH]1 | inactive | – |
| O=C(O)c1cccc(N(Cc2cccnc2)c2ccc(OC(F)F)c(OC(F)F)c2)c1 | inactive | – |
| C1=CCCC=CCCC=CCC1 | inactive | – |
| CC(C)CCCCCCOC(=O)c1ccc(C(=O)OCCCCCCC(C)C)c(C(=O)OCCCCCCC(C)C)c1 | inactive | – |

| Compound | outcome | AC50 |
| --- | --- | --- |
| CC(C)=CCCC(C)CCO (stereo not given) | inactive | – |
| O=C(OC[C@H]1O[C@@H](OC(=O)c2cc(O)c(O)c(OC(=O)c3cc(O)c(O)c(O)c3)c2)[C@H](OC(=O)c2cc(O)c(O)c(OC(=O)c3cc(O)c(O)c(O)c3)c2)[C@@H](OC(=O)c2cc(O)c(O)c(OC(=O)c3cc(O)c(O)c(O)c3)c2)[C@@H]1OC(=O)c1cc(O)c(O)c(OC(=O)c2cc(O)c(O)c(O)c2)c1)c1cc(O)c(O)c(OC(=O)c2cc(O)c(O)c(O)c2)c1 | inactive | – |
| CC[C@H](C)C(=O)O[C@H]1C[C@@H](C)C=C2C=C[C@H](C)[C@H](CC[C@@H]3C[C@@H](O)CC(=O)O3)[C@H]21 | – | 1.68 µM (active) |
| CC(=O)OCCC(C)C | inactive | – |
| On1ccccc1=S | inactive | – |
| Oc1ccc2c(c1)-c1ccccc1C2 | – | 46.6 µM (active) |
| C1N2CN3CN1CN(C2)C3 | inactive | – |
| CCCCC(CC)COC(=O)c1ccc(C(=O)OCC(CC)CCCC)cc1 (stereo not given) | inactive | – |
| NC(=O)NO | inactive | – |
| CCOc1cccc(-n2cc(C(=O)N3CCN(c4cc(C(=O)O)c5ccccc5c4)CC3)nc2-c2ccc(C)cc2)c1 | inactive | – |
| CC(C)c1cccc(C(C)C)c1N1C(=O)c2ccc(O)cc2C1=O | – | 29.5 µM (active) |
| O=C(O)CC(O)C(=O)O (stereo not given) | inactive | – |
| COCCOCCOCCOC | inactive | – |
| CC(=O)OC[C@H]1O[C@@](COC(C)=O)(O[C@H]2O[C@H](COC(C)=O)[C@@H](OC(C)=O)[C@H](OC(C)=O)[C@H]2OC(C)=O)[C@@H](OC(C)=O)[C@@H]1OC(C)=O | inactive | – |
| CC(C)=CCCC(C)=CC=O | inactive | – |
| CC(C)CC(C)(O)C#CC(C)(O)CC(C)C (stereo not given) | inactive | – |
| CC(C)CCCCCCCOC(=O)CCCCC(=O)OCCCCCCCC(C)C | inactive | – |
| CCCCCCCCCCCCc1ccccc1 | inactive | – |
| Nc1ccc(Nc2ccccc2)cc1 | – | 30.1 µM (active) |
| CCCCCCCCO | inactive | – |
